Out of some 360,000 compounds screened, about 4,500 (1.2%) were called active. Cut-off read from the data, not from the text of the source: active = inhibition above about 30%; inactive = the rest. The full list was thinned out, with actives kept by preference.

The test can be described thus: inhibition of GDH and TPI enzymes – biochemical, absorbance, full deck, artefact control for M. tuberculosis FBA inhibitor project, primary screen (AID 588335).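 Note: 0% = DMSO wells and 100% = wells lacking the enzyme.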 The following applies: GDH-TPI coupled enzyme counterscreen, NADH absorbance; at 4.8 µM; active compounds read high. In general terms: The purpose of a counterscreen is to sort out artefacts and off-target activity.
In general, inhibition refers to the change of the read-out against control, counted positive when it falls. With `Oc1ccc(/C=N/N(Cc2ccccc2)c2ccccc2)cc1`, the inhibition is 11.2% (inactive).
As for `O=C(NNc1ccccc1Cl)C(O)(c1cccc(C(F)(F)F)c1)c1cccc(C(F)(F)F)c1`, the figure is 10.2% (inactive); as for `CCN(CC)CC(=O)Nc1nn(-c2ccccc2)nc1C(N)=O`, -4.59% (inactive).
To `Cc1ccc(NC(=O)/C(=C\c2ccccc2)NC(=O)c2ccco2)cc1` belongs 21.3% (inactive).
In the case of `CCc1nn(CCCC(=O)Nc2ccc(C)cc2C)c(=O)c2cc3occc3n12`, the inhibition was 5.68% (inactive).
As to `NS(=O)(=O)c1ccc(NC2=CC(c3ccc(F)cc3)N(c3ccc(S(N)(=O)=O)cc3)C2=O)cc1` (stereo unspecified), the inhibition was 4.35% (inactive).
To `COCCN1C(=O)C(=O)/C(=C(/O)c2ccc(S(=O)(=O)N3CCCCC3)cc2)C1c1ccc(OC)c(OC)c1` (stereo unspecified) belongs 33.3% (active); to `Cc1c(-c2nn(C)c(=O)c3ccccc23)oc2ccc(F)cc2c1=O`, 18% (inactive).
On to `O=C(NCc1ccco1)/C(=C\c1cccc([N+](=O)[O-])c1)NC(=O)c1ccco1`, for which the inhibition is 16.8% (inactive).
As for `O=C(Cc1ccccc1)Nc1ccc(NC(=O)c2cccnc2)cc1`, the figure is -3.47% (inactive).
To `COc1cccc(N2CCN(C3CC(=O)N(c4ccc(Cl)cc4)C3=O)CC2)c1` (stereo unspecified) belongs -9.65% (inactive); to `CC(=O)c1sc(NC(=O)C2=NN(c3ccccc3)C(=O)CC2)nc1C`, 29.1% (inactive); to `CCOC(=O)c1ccc(S(=O)(=O)N(CCO)Cc2cc3cc(OC)c(OC)cc3[nH]c2=O)cc1`, 20.5% (inactive).
`CNC(=O)/C(=C\C=C\c1ccccc1)NC(=O)c1ccc([N+](=O)[O-])cc1`: the inhibition was 39.1% (active).
In the case of `CCN1C(=O)[C@H]2[C@@H](c3ccc(SC4CCCCC4)c(OC)c3)N[C@@](Cc3ccccc3)(C(=O)OC)[C@H]2C1=O`, the inhibition is 9.48% (inactive).
With `C=CCn1c(=NC(=O)c2ccc(S(=O)(=O)N3CCCC3)cc2)sc2cc(NC(C)=O)ccc21`, the inhibition was 28.4% (inactive).
To `CC(C(=O)NC1CCCCC1)N1C(=O)c2cccc3cccc1c23` (stereo unspecified) belongs 8.59% (inactive).
To `CC(C)c1cc(C(=O)O)n[nH]1` belongs 8.57% (inactive).
To `C1=C(N2CCOCC2)/C(=C/c2nc3ccccc3[nH]2)CC1` belongs 34.8% (active); to `COc1ccc(CCC(=O)N2CCN(S(=O)(=O)c3ccc(OC)cc3)CC2)cc1`, 1.81% (inactive); to `Clc1cc(-c2ccc(/C=N/n3cnnc3)o2)ccc1Br`, 18.6% (inactive).
Take `O=C(Cc1ccccn1)c1ccc(O)cc1O`: the inhibition was 33.6% (active).
As for `CC(Oc1ccccc1[N+](=O)[O-])C(=O)N/N=C/c1ccoc1` (stereo unspecified), the figure is 5.72% (inactive); as for `Cc1cccc(OCC(=O)NCCNC(=O)c2cccnc2)c1`, -7.55% (inactive).
With `CC1(C(=O)Nc2cccc(Oc3ccccc3)c2)CCN1Cc1ccccc1Cl` (stereo unspecified), the inhibition was 11.5% (inactive).
As for `COC(=O)CSc1nnc(NC(=O)CCc2ccccc2)s1`, the figure is 3.45% (inactive).
To `CCOC(=O)c1c(C)[nH]c(C)c1C(=O)COC(=O)/C=C/c1cccc([N+](=O)[O-])c1` belongs 5.36% (inactive); to `Cn1c2ccccc2c2cc(/C=C(\NC(=O)c3ccccc3)C(=O)NCC(=O)O)ccc21`, 35.1% (active); to `O=C(/C=C/c1ccc(Cl)c([N+](=O)[O-])c1)c1ccc(O)cc1`, 40.7% (active).
Take `O=C(NCC(=O)N1CCCCCCC1)c1ccccc1Cl`: the inhibition was 9.24% (inactive).
Regarding `O=C(O)CC(Cc1ccccc1)C(=O)Nc1ccc([N+](=O)[O-])cc1` (stereo unspecified), the inhibition was 19.3% (inactive).
